Our source for the growth values is PubChem BioAssay (NCI).

The panel holds about 83,000 compounds, 20% with a hit somewhere; the sample as a whole holds those more often.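 Testing used 96-well plates and a 48-hour single-concentration exposure. Example: -40 means 40% of the starting cells died.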 A number with no mark means an inactive call. Calls of active or inactive are those of the source. The calls were made as follows: active = growth percent below 10; inactive = the rest.

Assay in all cases: NCI-60 one-dose screen, 48 h (100 = growth as untreated, 0 = no growth, -100 = all killed)
Common to all, as to settings: 10 µM unless noted

Test [1] concerns SK-MEL-2 melanoma.
The subject of test [2] is EKVX NSCLC.
The subject of test [3] is SN12C renal.
The subject of test [4] is UO-31 renal.
Test [5] concerns TK-10 renal.
Test [6] relates to ACHN renal.
Test [7] has as its system A498 renal.
For test [8], the system named is CCRF-CEM leukemia.
The subject of test [9] is MOLT-4 leukemia.
Test [10] deals with SR leukemia.

With `O=c1nc(-c2ccccc2)c2cc(-c3ccc(N4CCCC4)nc3)ccc2[nH]1`, the growth was 37.5% in test [1]; 71.1% in test [2]; 83.9% in [3]; 63.6% in test [4]; 88.5% in test [5]; 82.6% in test [6]. The growth in test [7] was 46.6%; in test [8] it was 54.5%; in test [9], 44%; in [10], 18.2%.
In the case of `COc1ccccc1Nc1nnc(-c2ccc(Cl)cc2)o1`, the growth in [1] was 34.4%; in test [2], 50.8%; in test [3] it was 59.6%; in test [4], 69.5%; in test [5] it was 68.9%; in test [6], 72.2%. Besides, the growth was 45.3% in [7], 38% in test [8], 19.5% in test [9] and 19.7% in test [10].
Consider `CC(=O)ON1CCCC(P(=O)(OCOC(=O)C(C)(C)C)OCOC(=O)C(C)(C)C)C1=O` (stereo not given), for which the growth in test [1] is 9.04% (active); in test [2], 9.78% (active); in [3], -1.1% (active); in test [4], -8.25% (active); in test [5], 1.68% (active); in test [6], 6.57% (active). For the same molecule, the growth in [7] was -8.06% (active); in [8], -7.6% (active); in test [9], -25.4% (active); in [10], -22.3% (active).
For `CC1CCCN(CCCCCOc2ccc3oc4ccc(Cl)cc4c(=O)c3c2)C1` (stereo not given), the growth in test [1] is 96.7%; in [2], 78.3%; in [3], 74.6%; in test [4], 70.7%; in test [5] it was 92%; in [6], 89.4%. Besides, the growth in [7] is 76.3%; in [8], 72.8%; in test [9], 48.5%; in test [10] it was 21%.
Consider `CCOC(=O)c1c(C)nc2c(c1N)/C(=C/c1ccc[nH]1)C(=O)N2Cc1ccc(C(F)(F)F)cc1`, for which the growth in test [1] was 75.5%; in test [2], 53.7%; in test [3], 49.4%; in test [4], 35.4%; in test [5] it was 49.3%; in test [6] it was 26.1%. For the same molecule, the growth is 57.5% in [7], 75% in test [8], 78.4% in test [9] and 62.5% in test [10].
Consider `COc1cc2c(cc1OC)C(Sc1ccc(Cl)cc1)c1c(nc(N)c(C#N)c1N)O2` (stereo not given), for which the growth in test [1] is -21.1% (active); in [2], 1.68% (active); in test [3], 1.66% (active); in test [4], -36.3% (active); in test [5], -12.6% (active); in [6], -66.9% (active). For the same molecule, the growth is 66.4% in test [7], -7.67% (active) in [8], 0.994% (active) in test [9] and -13.3% (active) in test [10].
Take `NC(=O)c1ccc2nc3c(n2c1)C(=O)C(=O)c1ccccc1-3`: the growth in [1] was -71.2% (active); in [2], -76% (active); in test [3] it was -83.3% (active); in [4], -99.7% (active); in [5], -72.9% (active); in test [6], -100% (active). For the same molecule, the growth in test [7] was -58.6% (active); in [8], -1.51% (active); in test [9] it was -37.8% (active); in test [10] it was -4.89% (active).
As for `C=C1C(=O)O[C@H]2[C@H]1CC/C(COC(=O)NCc1nc3ccccc3[nH]1)=C\CC[C@@]1(C)O[C@@H]21`, the growth is 60.2% in [1]; 83% in test [2]; 81.6% in [3]; 75.5% in test [4]; 74.3% in test [5]; 91.4% in test [6]. In addition, the growth was 135% in [7], 10.9% in [8], 77.3% in test [9] and 54.1% in [10].
In the case of `COC1=CC2C=C(C3N(c4ccccc4)NC(=O)[C@@H]4CCCN34)C(=O)NC2C=C1` (stereo not given in full), the growth in test [1] is 97.9%; in test [2], 96.7%; in [3] it was 107%; in test [4], 86.9%; in test [5], 100%; in test [6], 102%. For the same molecule, the growth was 95.9% in test [7], 113% in test [8], 124% in test [9] and 105% in [10].
For the molecule `C=C1C(=O)O[C@H]2[C@H]1CC/C(COC(=O)n1ccnc1)=C\CC[C@@]1(C)O[C@@H]21`, the growth in [1] was 89.4%; in test [2], 80.9%; in [3], 96.2%; in test [4], 73.3%; in test [5] it was 94.7%; in test [6] it was 82.8%. Also, the growth in [7] is 125%; in [8] it was 74.3%; in test [9], 83.4%; in [10], 77.5%.
As to `CCN1CCN(c2ccc(NC(=O)Nc3nc4ccc(-c5ccccc5OC)cc4s3)cc2)CC1`, the growth in test [1] was -65.5% (active); in test [2], -68.4% (active); in test [3] it was -82.1% (active); in test [4], -91.6% (active); in test [5], -48% (active); in test [6] it was -95.5% (active). Moreover, the growth in test [7] was 70.2%; in test [8], -17.3% (active); in [9], -51.7% (active); in [10] it was -38% (active).
Turning to `C=C1C(=O)O[C@H]2[C@H]1CC/C(COC(=O)c1cn(C)c3ccccc13)=C\CC[C@@]1(C)O[C@@H]21`, the growth in [1] is -60% (active); in test [2], -29.1% (active); in [3] it was -40.3% (active); in [4] it was -93.5% (active); in [5] it was -75.2% (active); in test [6] it was -82.7% (active). Moreover, the growth was 65.4% in test [7], 1.59% (active) in test [8], -0.986% (active) in [9] and -9.81% (active) in test [10].
Regarding `O=c1[nH]c(-c2cccc(F)c2)cc2cc(F)ccc12`, the growth is 67.4% in test [1]; 39.3% in test [2]; 49.3% in test [3]; 55.8% in test [4]; 58.5% in test [5]; 47% in test [6]. For the same molecule, the growth in test [7] is 21.9%; in test [8], 13.6%; in test [9] it was 21.9%; in test [10] it was 22.5%.
As for `Cn1c2ccccc2c2c(OC(=O)c3ccccc3)c3c(nc21)-c1ccccc1C3`, the growth in [1] is 81.1%; in test [2] it was 86%; in test [3], 98.1%; in [4], 79.9%; in test [5], 124%; in [6] it was 97.1%. Further, the growth in test [7] is 119%; in test [8], 98.8%; in [9], 96.3%; in test [10], 91.7%.
